Compound activity: PubChem BioAssay, several laboratories
PostGolgi ctrl: yeast control strain growth, post-Golgi counter-screen; inhibition, % at 10 µM; 5% of 98,000 active; efflux-deficient yeast background strain, growth absorbance A615, 16 h
Cav32 inh: inhibitors of human Cav3.2 T-type calcium channel; O95180; Cav3.2-expressing cells, Fluo-4 calcium fluorescence FDSS; stronger effect = lower value; B-score at 10 µM; 4% of 100,000 active;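 active = single-dose well whose peak fluorescence ratio is a statistical outlier from its plate by either plate-standardised score or position-corrected B-score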
Target sequence (O95180 whole entry, looked up): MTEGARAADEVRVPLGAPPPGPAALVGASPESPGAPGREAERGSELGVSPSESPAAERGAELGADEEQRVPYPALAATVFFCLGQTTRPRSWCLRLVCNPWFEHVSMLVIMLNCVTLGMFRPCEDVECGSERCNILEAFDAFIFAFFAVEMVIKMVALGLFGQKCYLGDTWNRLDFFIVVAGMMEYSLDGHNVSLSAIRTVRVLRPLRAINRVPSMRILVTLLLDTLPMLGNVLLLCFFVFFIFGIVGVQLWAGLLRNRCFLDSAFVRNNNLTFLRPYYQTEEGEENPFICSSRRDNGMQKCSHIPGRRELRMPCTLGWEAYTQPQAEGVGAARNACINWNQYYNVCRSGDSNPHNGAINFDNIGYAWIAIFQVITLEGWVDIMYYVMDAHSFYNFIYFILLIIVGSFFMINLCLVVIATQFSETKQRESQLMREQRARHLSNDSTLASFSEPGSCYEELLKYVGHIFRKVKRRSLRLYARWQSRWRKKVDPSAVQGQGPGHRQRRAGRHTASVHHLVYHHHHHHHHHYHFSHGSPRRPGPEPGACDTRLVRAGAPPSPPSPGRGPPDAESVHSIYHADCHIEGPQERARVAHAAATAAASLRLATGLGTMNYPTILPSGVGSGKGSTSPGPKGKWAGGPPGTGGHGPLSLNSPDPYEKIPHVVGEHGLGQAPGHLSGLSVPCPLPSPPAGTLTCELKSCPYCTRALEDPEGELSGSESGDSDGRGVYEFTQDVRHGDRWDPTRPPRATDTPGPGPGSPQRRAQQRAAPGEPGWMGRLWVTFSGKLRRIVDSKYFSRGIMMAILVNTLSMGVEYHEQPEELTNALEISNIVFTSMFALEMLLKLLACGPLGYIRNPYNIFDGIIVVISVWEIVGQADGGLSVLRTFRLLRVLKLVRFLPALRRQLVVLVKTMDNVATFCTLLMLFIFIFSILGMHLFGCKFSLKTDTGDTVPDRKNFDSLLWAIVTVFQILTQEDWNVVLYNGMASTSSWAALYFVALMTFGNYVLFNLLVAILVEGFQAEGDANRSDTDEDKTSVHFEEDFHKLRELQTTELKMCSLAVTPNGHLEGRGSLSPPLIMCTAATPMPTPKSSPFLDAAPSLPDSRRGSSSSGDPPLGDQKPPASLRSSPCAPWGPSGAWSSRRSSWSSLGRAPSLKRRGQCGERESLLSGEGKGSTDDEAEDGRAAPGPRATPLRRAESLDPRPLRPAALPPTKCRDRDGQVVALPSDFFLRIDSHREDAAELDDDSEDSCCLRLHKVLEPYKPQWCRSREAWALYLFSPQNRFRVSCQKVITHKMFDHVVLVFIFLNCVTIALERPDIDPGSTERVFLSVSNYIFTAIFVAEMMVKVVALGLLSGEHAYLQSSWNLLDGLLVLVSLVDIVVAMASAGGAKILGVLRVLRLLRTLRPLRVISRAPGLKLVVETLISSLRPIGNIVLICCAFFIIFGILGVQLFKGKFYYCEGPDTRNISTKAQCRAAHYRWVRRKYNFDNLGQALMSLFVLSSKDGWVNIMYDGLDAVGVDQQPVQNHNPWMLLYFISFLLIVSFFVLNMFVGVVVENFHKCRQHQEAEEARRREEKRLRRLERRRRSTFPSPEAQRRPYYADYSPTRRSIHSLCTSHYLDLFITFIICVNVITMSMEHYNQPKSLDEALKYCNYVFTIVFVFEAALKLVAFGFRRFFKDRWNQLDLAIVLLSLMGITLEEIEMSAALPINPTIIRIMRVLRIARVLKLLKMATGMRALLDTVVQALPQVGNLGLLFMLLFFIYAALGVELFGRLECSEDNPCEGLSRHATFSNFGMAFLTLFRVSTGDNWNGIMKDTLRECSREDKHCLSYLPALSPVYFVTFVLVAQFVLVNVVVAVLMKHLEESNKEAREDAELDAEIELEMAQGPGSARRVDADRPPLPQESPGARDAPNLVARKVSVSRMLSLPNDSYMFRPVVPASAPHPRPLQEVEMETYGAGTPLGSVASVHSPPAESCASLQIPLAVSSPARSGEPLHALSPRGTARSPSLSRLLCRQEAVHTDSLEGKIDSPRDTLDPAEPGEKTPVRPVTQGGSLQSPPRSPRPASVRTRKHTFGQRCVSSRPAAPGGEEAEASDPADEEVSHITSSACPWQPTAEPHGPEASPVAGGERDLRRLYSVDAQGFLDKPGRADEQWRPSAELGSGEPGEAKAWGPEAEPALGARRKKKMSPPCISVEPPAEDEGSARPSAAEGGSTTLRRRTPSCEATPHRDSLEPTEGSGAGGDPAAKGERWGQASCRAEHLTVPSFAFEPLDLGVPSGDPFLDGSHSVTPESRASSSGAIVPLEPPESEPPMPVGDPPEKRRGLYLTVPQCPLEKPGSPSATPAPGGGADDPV
PostGolgi yeast: growth inhibition of a yeast mutant, post-Golgi transport screen; AID 739; inhibition, % at 10 µM; 0.9% of 98,000 active; post-Golgi transport phenotypic cell assay;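 note: yeast cells grown in 1536-well plates; yeast grown about 18 h at 30C before absorbance read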
PTK2B oligo ant: Pyk2 (human) oligomerization antagonism; Q293 cells, Pyk2 FERM NanoBiT luminescence; stronger effect = lower value; AID 1347419; 0.83% of 99,000 active; z-score (the deposit names both 25 µM and 10 µM); Q14289;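 active = Z-score of -3 or lower, scaled per plate to the spread of control and sample wells; inactive = z-score above -3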;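 note: negative z-score means lost luminescence so less FERM oligomerization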
Each line names hits and unclear results; the compound was inactive in the other large screens. Only some compounds are listed: those with a hit (about 8% of all), similar ones and a draw of the others. Cut-off read from the data, not from the text of the source, unless noted: active = inhibition above about 30%; inactive = the rest.

Cc1cc2nc(C3CCN(CC4COc5ccccc5O4)CC3)[nH]c2cc1C (stereo not given)	PostGolgi ctrl 34, Cav32 inh -6.3, PostGolgi yeast 41
CNc1ccccc1C(=O)OCC(C)=O	none (no result: PostGolgi ctrl, PostGolgi yeast, PTK2B oligo ant)
O=c1cc(N2CCCCC2)c(-c2ccccc2)nn1Cc1c(Cl)cccc1Cl	PostGolgi ctrl 45.5
Cc1nc(CS(=O)(=O)c2ccccc2)cc(N2CCOCC2)n1	none
CCc1ccc(NC(=O)CSc2nnc(Cc3cccn3C)n2-c2ccc(F)cc2)cc1	Cav32 inh -4.1 (no result: PTK2B oligo ant)
Cc1cc2c3c(c1)C1(C(=O)N3C(C)(C)CC2C)C(C#N)=C(N)OC2=C1C(=O)CC(C)(C)C2 (stereo not given)	none (no result: PostGolgi ctrl, PostGolgi yeast)
O=[N+]([O-])c1nn(-c2ccc3c(c2)OCCO3)n(O)c1=NCCCO	none
Brc1ccc(OCCOCCOc2cccc3cccnc23)cc1	none (no result: PostGolgi ctrl, Cav32 inh, PostGolgi yeast)
Cc1sc(NC(=O)COc2ccccc2)c(C#N)c1-c1ccccc1	none (no result: PostGolgi ctrl, Cav32 inh, PostGolgi yeast)
O=C(Nc1nc2ccccc2n1CCOc1ccc(Cl)cc1)c1ccco1	PostGolgi ctrl 48.8 (no result: PTK2B oligo ant)
Cc1cccc(N2CCN(C(=O)C(NS(=O)(=O)c3cccs3)c3ccccc3)CC2)c1C (stereo not given)	PostGolgi ctrl 39.9
O=C(CN1C(=O)NC2(CCCCCC2)C1=O)N1CCN(S(=O)(=O)c2ccc(Cl)cc2)CC1	none
CNC(=O)C1(C)C=CC2(CCCCC2)N1C(=O)OC (stereo not given)	none (no result: PostGolgi ctrl, PostGolgi yeast, PTK2B oligo ant)
CCOC(=O)C(C)Sc1cc(CS(=O)(=O)c2ccccc2)nc(-c2ccccc2)n1 (stereo not given)	Cav32 inh -5.8
COCCn1nnnc1C(c1ccc(OC)cc1)N1CCN(c2ccccc2F)CC1 (stereo not given)	PTK2B oligo ant -3.5
CCC(=O)c1cc(F)c(N2CCN(C(=O)Cc3ccccc3)CC2)cc1C	none
O=C1c2ccc(Oc3ccc4c(c3)C(=O)N(CCCO)C4=O)cc2C(=O)N1CCCO	none
COc1ccc(OC)c(C2=Nn3c(nnc3-c3ccco3)SC2)c1	none
Cn1c(-c2ccc3c(c2)OCO3)cnc1NCc1ccccc1	none
COc1ccc(N2C(=O)N(Cc3cccc(F)c3)c3ccccc3S2(=O)=O)cc1	none (no result: PostGolgi ctrl, PostGolgi yeast, PTK2B oligo ant)
CCC1(CC)C(=O)C2=C3C1[C@H](C(=O)OC)CC(C(=O)OC)C[C@H]3n1c(=O)n(-c3ccccc3)c(=O)n1[C@H]2C (stereo not given in full)	none (no result: PostGolgi ctrl, PostGolgi yeast, PTK2B oligo ant)
Cc1ccc2c(CC(=O)NC3=NCCS3)coc2c1	PostGolgi ctrl 33
O=C(Nc1sccc1C(=O)N1CCOCC1)c1cccnc1	none
Cc1ccc(N2C(=S)N=C(Nc3ccccc3C)C23CCOC(C)(C)C3)cc1 (stereo not given)	Cav32 inh -6.1
CCCCOc1ccc(S(=O)(=O)NC(=O)NCc2ccc(OCCC)cc2)cc1	Cav32 inh -3.5 (no result: PostGolgi ctrl, PostGolgi yeast)
O=c1cc(N2CCOCC2)[nH]c(=O)n1-c1ccc(Br)cc1	none (no result: PTK2B oligo ant)
Cc1cc(Nc2ccc(F)cc2Cl)n2nc(C)nc2n1	PostGolgi ctrl 32 (no result: PTK2B oligo ant)
N#Cc1c(NC(=O)Cn2cnc3ccccc3c2=O)oc(-c2ccccc2)c1-c1ccccc1	Cav32 inh -10
O=C(CN1C(=O)C2CC=CCC2C1=O)Nc1nnc(SCc2ccc(Cl)cc2)s1 (stereo not given)	Cav32 inh -4.47
CCOC(=O)N1CCN(C(=O)C(CC)n2nc(C)c3sc4ccccc4c3c2=O)CC1 (stereo not given)	none
COc1ccc(Cc2nc(C(=O)Nc3ccc(Cl)cc3)cs2)cc1	PostGolgi ctrl 38
O=C(c1ccccc1)[C@H]1[C@H](c2ccccc2)[C@@]2(N=C(c3ccccc3)OC2=O)C2c3ccccc3C=NN21 (stereo not given in full)	none (no result: PTK2B oligo ant)
CCCCOc1ccc(CNC(=O)NS(=O)(=O)c2ccc(OCC(C)C)cc2)cc1	Cav32 inh -5.3
Cc1cc(C)nc(Nc2nc(C)c3cc4c(cc3n2)OCO4)n1	PostGolgi ctrl 36
Cn1cccc1Cc1nnc(SCC(=O)NCc2ccc(F)cc2)n1-c1ccc(F)cc1	none (no result: PostGolgi ctrl, PostGolgi yeast, PTK2B oligo ant)
COc1ccc(S(=O)(=O)n2nc(OCc3cccs3)cc2N)cc1	none (no result: PostGolgi ctrl, PostGolgi yeast, PTK2B oligo ant)
CC(C)c1cn(C2OC(COC(=O)c3ccccc3)C(OC(=O)c3ccccc3)C2OC(=O)c2ccccc2)c(=O)[nH]c1=O (stereo not given)	none (no result: PostGolgi ctrl, PostGolgi yeast, PTK2B oligo ant)
COc1ccccc1-c1nnc2sc(-c3ccc(N(C)C)cc3)nn12	PTK2B oligo ant -3.39 (no result: PostGolgi ctrl, Cav32 inh, PostGolgi yeast)
O=C(CCn1ccc2ccccc21)Nc1ccc(N2CCOCC2)cc1	none
Clc1ccc(Sc2cc(Cl)c(-c3ccccc3)nn2)cc1	PostGolgi ctrl 59, PTK2B oligo ant -3.4
CC1=CC(C)(C)N(S(=O)(=O)c2ccc(C)cc2)c2ccccc21	PostGolgi ctrl 32
COCCn1c(SCC(=O)NCc2ccccc2)nnc1-c1ccco1	none (no result: PostGolgi ctrl, PostGolgi yeast)
O=C(NCCN1C(=O)C2C3C=CC(C3)C2C1=O)Nc1ccc(Br)cc1 (stereo not given)	none (no result: PTK2B oligo ant)
CCCNC(=S)Nc1ccc2nc(-c3ccccn3)c(-c3ccccn3)nc2c1	none (no result: Cav32 inh)
O=C(COC(=O)c1ccc2c(c1)OCO2)NCc1ccc(Cl)cc1	none
O=C(COc1ccc2ccccc2c1)NCCn1ccc2ccccc21	PostGolgi ctrl 48 (no result: PTK2B oligo ant)
Nc1nc(SCC(=O)Nc2ccccc2Sc2ccc(Cl)cc2)n[nH]1	Cav32 inh -5.9
O=C1CC(C(=O)Nc2ccccc2)C2(CCCCC2)O1 (stereo not given)	none
C=CCn1c(=O)c2ccccc2n2c(SCc3csc(-c4ccccc4)n3)nnc12	none
CCCCCCn1c(CN2CCCCC2C)nc2c1c(=O)n(C)c(=O)n2C (stereo not given)	none (no result: PostGolgi ctrl, PostGolgi yeast)
O=C(Nc1ccccc1)N1CCN(c2cccc(C(F)(F)F)c2)CC1	none
Cc1ccc(-c2ccc(/C=C(\C#N)C(=O)Nc3cc(C)nn3-c3ccccc3)o2)cc1	Cav32 inh -6.6 (no result: PTK2B oligo ant)
Cn1c(N/N=C/c2ccccc2)nc2sc3c(c2c1=O)CCC3	none
Cc1cc2c(N=O)c(NO)ccc2[nH]1	none
Cc1ccc2c(c1)cc(CN(Cc1ccco1)S(=O)(=O)c1ccccc1)c1nnnn12	PostGolgi ctrl 44.8
Cc1cccc(NC(=O)Nc2ccc(C#N)cc2)n1	none (no result: PTK2B oligo ant)
O=C(OCc1ccccc1Cl)c1cccnc1Cl	none
CC(=O)Oc1ccc2ccccc2c1C(NC(=O)Cc1ccccc1)c1ccccc1Cl (stereo not given)	PTK2B oligo ant -4.41
Cc1cccc(N2CCN(C(=O)C34CC5CC(CC(C5)C3)C4)CC2)c1C	PostGolgi ctrl 51.3
CCOC(=O)c1ccccc1NC1c2ccccc2C(=O)N1c1cc(C)ccn1 (stereo not given)	PostGolgi ctrl 55 (no result: PTK2B oligo ant)
COc1ccccc1C(c1nnnn1Cc1ccccc1)N1CCN(c2nc3ccccc3s2)CC1 (stereo not given)	Cav32 inh -4.2, PTK2B oligo ant -3.8
O=C(O)COCc1nc2ccccc2[nH]1	none
COc1cc(C2=CCN(C(C)=O)CC2)ccc1OC(C)=O	none (no result: PostGolgi ctrl, PostGolgi yeast, PTK2B oligo ant)
S=C1N(c2ccccc2)C(c2ccc(Cl)cc2)N2CCCN12 (stereo not given)	Cav32 inh -4.85
COc1cc(OC)cc(-c2cc3nc(C)cc(N4CCN(C(=O)c5ccco5)CC4)n3n2)c1	PostGolgi ctrl 30.2 (no result: Cav32 inh, PTK2B oligo ant)
CC(C)(C)NC(=O)C12CCC(C)(c3nc4ccccc4nc31)C2(C)C (stereo not given)	none
Cc1[nH]c(=O)c(C(=O)/C=C/c2ccccc2F)c2c1CCCC2	PostGolgi ctrl 30
CC1CCN(c2ccccc2NC(=S)NC(=O)c2cccs2)CC1	Cav32 inh -6.3
Cc1ccccc1-n1c(C)nc2ccccc21	none
O=C(N/N=C/c1ccc(F)cc1)c1ccc(Br)cc1	none
COc1ccc(-c2cc(C(=O)N3CCN(C(c4ccccc4)c4ccccc4)CC3)no2)cc1	PostGolgi ctrl 42
O=C(O)CC1SC(=Nc2cccc(O)c2)NC1=O (stereo not given)	none
